Inconclusive results are not listed. Active and inactive are the calls of the source. Unless noted, calls come from the whole dose curve; as a rule, active = well fitted curve in the direction sought with a large enough effect in the repeat runs; inconclusive = weak or mixed curves; inactive = no such curve, though single readings can be large; an effect the other way counts as inactive or inconclusive.
What was measured:
[1] = A CellTox Green Cytotoxicity Assay to monitor cytotoxicity in HepG2 cells - 8 hour (AID 1224890); note: nearly all actives have a fitted effect of over 45% in size
Procedure, shortened: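 HepG2, 600 cells/well premixed w/ CellTox Green; 5 h settle, 37 C/5% CO2; pintool cpd add (DMSO); 37 C, 40 h; fluorescence read at 0, 8, 16, 24, 32, 40 h.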

[2] = qHTS assay to identify small molecule antagonists of the estrogen receptor alpha (ER-alpha) signaling pathway using the BG1 cell line in the presence of 0.1 nM 17-beta-estradiol - cell viability counter screen (AID 1259241); note: nearly all actives have a fitted effect of over 40% in size
Procedure, shortened: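 Cells were plated and left 24 hr, compounds in DMSO were pinned in, 17beta-estradiol was added to 0.1 nM final, and after 22 hr CellTiter-Fluor reagent was added for 30 min before fluorescence was read.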

[3] = qHTS assay to identify small molecule antagonists of the androgen receptor (AR) signaling pathway using the MDA cell line in the presence of 0.5 nM R1881 - cell viability counter screen (AID 1259242); note: nearly all actives have a fitted effect of over 45% in size
Procedure, shortened: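 Live-cell protease fluorescence, CellTiter-Fluor, 30 min at 37C. Cells: MDA-kb2, 3,000/well, preincubated 5 hr. Compounds plus 0.5 nM R1881 final, 16 hr, 37C, 0% CO2.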

[4] = biological target: Estrogen receptor (Homo sapiens) (UniProt P03372); test: qHTS assay to identify small molecule antagonists of the estrogen receptor alpha (ER-alpha) signaling pathway using the BG1 cell line in the presence of 0.1 nM 17-beta-estradiol (AID 1259244); note: nearly all actives have a fitted effect of over 50% in size
Procedure, shortened: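 Luminescence after ONE-Glo (30 min, room temperature) measured ERE-luciferase activity in VM7Luc4E2 cells treated 22 h with compound and 0.1 nM final 17beta-estradiol as stimulator.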

[5] = qHTS assay to identify small molecule HDAC inhibitors (AID 1259364);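 note: wild-type HCT-116 cells with endogenous class I/II HDAC activity; top concentration of the series differs between compounds; nearly all actives have a fitted effect of over 45% in size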
Procedure, shortened: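 HCT-116 (wild type), 1,500 cells/well, overnight; compound 2 hr 37C 5% CO2; HDAC-Glo I/II reagent 30 min RT; luminescence readout.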

[6] = qHTS assay to identify small molecule HDAC inhibitors - cell viability counter screen (AID 1259365); note: series mostly up to about 92 µM; nearly all actives have a fitted effect of over 50% in size
Procedure, shortened: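 Counter screen in wild-type HCT-116 cells: compounds dissolved in DMSO are pin-transferred onto overnight-plated cells and left 2hr at 37C. ATP-based CellTiter-Glo luminescence then measures viable cells.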

[7] = qHTS assay to identify small molecule agonists of the sonic hedgehog signaling (Shh) pathway - cell viability counter screen (AID 1259366); note: nearly all actives have a fitted effect of over 50% in size
Procedure, shortened: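 Cells are plated at 2,000 per well and left 4hr at 37C, 5% CO2 before compound addition. After 23hr of treatment, CellTiter-Fluor reagent is added for 1hr at 37C and fluorescence is measured.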

[8] = qHTS assay to identify small molecule antagonists of the sonic hedgehog signaling (Shh) pathway - cell viability counter screen (AID 1259367); note: nearly all actives have a fitted effect of over 55% in size
Procedure, shortened: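 CellTiter-Fluor signal in conditioned medium-stimulated 3T3 Gli1-Luc cells, 23 hr compound exposure, 37C.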

[9] = qHTS assay to identify small molecule agonists of the sonic hedgehog signaling (Shh) pathway (AID 1259368; calls by dose curve;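 note: NIH/3T3-derived 3T3Gli1-Luc cells carrying a stable Gli1-driven firefly luciferase reporter; series mostly up to about 92 µM; nearly all actives have a fitted effect of over 15% in size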)
Procedure, shortened: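 Read-out: firefly luciferase luminescence from a Gli1 response element reporter stably integrated in NIH/3T3-derived 3T3Gli1-Luc cells, measured 30 min at room temperature after reagent addition. Compound exposure lasted 24 hr at 37 C, 5% CO2.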

[10] = qHTS assay to identify small molecule antagonists of the sonic hedgehog signaling (Shh) pathway (AID 1259369; calls by dose curve; note: nearly all actives have a fitted effect of over 45% in size)
Procedure, shortened: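 Luminescence readout: firefly Luc under Gli1 response element in 3T3Gli1-Luc cells (NIH/3T3 clone). Antagonist mode, stimulation by conditioned medium; compound exposure 24hr at 37 C, 5% CO2.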

[11] = qHTS assay to identify small molecule agonists of the androgen receptor (AR) signaling pathway in the presence of an antagonist - cell viability counter screen (AID 1259379);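 note: MDA-kb2 human breast cancer cells carrying an MMTV luciferase reporter; series mostly up to about 92 µM; nearly all actives have a fitted effect of over 25% in size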
Procedure, shortened: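 Viability counter screen: CellTiter-Fluor fluorescence, measured in the same wells as the luciferase read-out. MDA-kb2 cells, 3,000/well, with nilutamide at 3.0uM final and compounds at 15 concentrations, 16 hr at 37C, 0% CO2.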

[12] = qHTS assay to identify small molecule agonists of the estrogen receptor beta (ER-beta) signaling pathway - cell viability counter screen (AID 1259380); note: nearly all actives have a fitted effect of over 30% in size
Procedure, shortened: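 Luminescence read-out (CellTiter-Glo, 30 min, room temp) taken in the same wells as the beta-lactamase reporter assay; ER-beta-UAS-bla HEK293T cells exposed to DMSO-dissolved compounds for 16 hr at 37C in 2% charcoal-stripped FBS medium.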

[13] = qHTS assay to identify small molecule antagonists of the estrogen receptor beta (ER-beta) signaling pathway - cell viability counter screen (AID 1259382);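 note: HEK293T cells carrying ER-beta-UAS-bla reporter stimulated with estradiol; series mostly up to about 92 µM; nearly all actives have a fitted effect of over 55% in size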
Procedure, shortened: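 Luminescent ATP read-out (CellTiter-Glo, 30 min, RT) taken in the same wells as the bla reporter assay. HEK293T ER-beta-UAS-bla cells in 2% charcoal-stripped FBS were exposed to compounds with 1nM E2 for 16 hr at 37C.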

[14] = qHTS assay to identify small molecule agonists or antagonists of the thyroid stimulating hormone receptor (TSHR) signaling pathway - wild type cell line counter screen (AID 1259384; calls by dose curve)
Procedure, shortened: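 Counter screen in untransfected Hek293: compounds (15-point titration, triplicate) plus phosphodiesterase inhibitor Ro20-1724 added after 18 h plating; 30 min RT. Intracellular cAMP via competitive d2/cryptate immunoassay, 1 h incubation.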

[15] = biological target: Androgen receptor (Homo sapiens) (UniProt P10275); test: qHTS assay to identify small molecule antagonists of the androgen receptor (AR) signaling pathway using the MDA cell line in the presence of 0.5 nM R1881 (AID 1259243); note: nearly all actives have a fitted effect of over 50% in size
Procedure, shortened: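 MDA-kb2, MMTV-luc (AR/GR elements); 3,000 cells/well; cpd + 0.5 nM R1881 final; 16 hr 37C, 0% CO2; ONE-Glo 30 min RT; luminescence.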

[16] = biological target: Androgen receptor (Homo sapiens) (UniProt P10275); test: qHTS assay to identify small molecule agonists of the androgen receptor (AR) signaling pathway in the presence of an antagonist (AID 1259381; calls by dose curve; note: nearly all actives have a fitted effect of over 15% in size)
Procedure, shortened: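 Luciferase read-out (ONE-Glo, 30min room temperature) in MDA-kb2 MMTV-reporter cells; agonist mode run in presence of AR antagonist nilutamide, 3.0uM final. Compounds tested as 15-point series, 16hr exposure at 37C, 0% CO2.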

[17] = biological target: Estrogen receptor beta (Homo sapiens) (UniProt Q92731); test: qHTS assay to identify small molecule agonists of the estrogen receptor beta (ER-beta) signaling pathway (AID 1259377; active = well fitted activation curve with a large enough effect in the signal ratio in the repeat runs, not every such curve was filed as active; the % refers to the signal ratio)
Procedure, shortened: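 Agonist mode cell assay in GripTite HEK293T cells expressing an ER-beta fusion that drives beta-lactamase from an Upstream Activator Sequence; 16 hr compound exposure at 37C, then 2 h LiveBLAzer B/G FRET substrate at room temperature, fluorescence read-out.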

[18] = qHTS assay to identify small molecule phospholipidosis (PLD) inducers (AID 1259344; active = well fitted curve in the direction sought with a large enough effect; an effect the other way counts as inactive or inconclusive)
Procedure, shortened: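 Accumulated phospholipid, stained red by LipidTOX during 24 h compound treatment of HepG2 cells at 37 C, is quantified from images as pit number and intensity, normalised per cell using Hoechst-stained nuclei.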

[19] = biological target: Estrogen receptor beta (Homo sapiens) (UniProt Q92731); test: qHTS assay to identify small molecule antagonists of the estrogen receptor beta (ER-beta) signaling pathway (AID 1259378; active = well fitted inhibition curve with a large enough effect in the signal ratio in the repeat runs, not every such curve was filed as active; the % refers to the signal ratio)
Procedure, shortened: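 Antagonist mode: compounds added to beta-lactamase reporter HEK293T ER-beta-UAS cells stimulated with E2 (1nM final), 16 hr at 37C. LiveBLAzer B/G FRET substrate, 2 hours room temperature, fluorescence read-out.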

[20] = biological target: Estrogen receptor (Homo sapiens) (UniProt P03372); test: qHTS assay to identify small molecule agonists of the estrogen receptor alpha (ER-alpha) signaling pathway in the presence of an antagonist (AID 1259383; calls by dose curve; note: top concentration of the series differs between compounds; nearly all actives have a fitted effect of over 15% in size)
Procedure, shortened: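 Luciferase luminescence (ONE-Glo, 30min at room temperature) measured in VM7Luc4E2 cells after 22hr compound exposure at 15 concentrations, with 10.0nM ICI-182,780 final present; cells express endogenous ER-alpha and carry four EREs upstream of luciferase.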

Measured: Potency

Chain of Estrogen receptor beta (Homo sapiens) (Q92731 whole entry, looked up, the tested form may be a part): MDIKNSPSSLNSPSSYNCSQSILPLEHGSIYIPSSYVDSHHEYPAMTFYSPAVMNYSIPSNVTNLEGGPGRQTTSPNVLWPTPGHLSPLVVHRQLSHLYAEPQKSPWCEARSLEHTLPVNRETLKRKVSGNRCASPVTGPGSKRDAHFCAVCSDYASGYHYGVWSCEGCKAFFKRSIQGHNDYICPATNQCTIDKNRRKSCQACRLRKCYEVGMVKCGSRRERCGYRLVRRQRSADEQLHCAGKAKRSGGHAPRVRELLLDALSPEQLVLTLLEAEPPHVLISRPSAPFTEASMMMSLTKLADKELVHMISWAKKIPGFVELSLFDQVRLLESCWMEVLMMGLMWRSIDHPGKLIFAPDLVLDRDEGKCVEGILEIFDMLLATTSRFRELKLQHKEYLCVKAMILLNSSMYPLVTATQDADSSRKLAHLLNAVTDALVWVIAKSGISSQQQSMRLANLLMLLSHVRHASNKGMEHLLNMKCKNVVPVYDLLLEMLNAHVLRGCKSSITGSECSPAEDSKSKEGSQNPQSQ
Chain of Androgen receptor (Homo sapiens) (P10275 whole entry, looked up): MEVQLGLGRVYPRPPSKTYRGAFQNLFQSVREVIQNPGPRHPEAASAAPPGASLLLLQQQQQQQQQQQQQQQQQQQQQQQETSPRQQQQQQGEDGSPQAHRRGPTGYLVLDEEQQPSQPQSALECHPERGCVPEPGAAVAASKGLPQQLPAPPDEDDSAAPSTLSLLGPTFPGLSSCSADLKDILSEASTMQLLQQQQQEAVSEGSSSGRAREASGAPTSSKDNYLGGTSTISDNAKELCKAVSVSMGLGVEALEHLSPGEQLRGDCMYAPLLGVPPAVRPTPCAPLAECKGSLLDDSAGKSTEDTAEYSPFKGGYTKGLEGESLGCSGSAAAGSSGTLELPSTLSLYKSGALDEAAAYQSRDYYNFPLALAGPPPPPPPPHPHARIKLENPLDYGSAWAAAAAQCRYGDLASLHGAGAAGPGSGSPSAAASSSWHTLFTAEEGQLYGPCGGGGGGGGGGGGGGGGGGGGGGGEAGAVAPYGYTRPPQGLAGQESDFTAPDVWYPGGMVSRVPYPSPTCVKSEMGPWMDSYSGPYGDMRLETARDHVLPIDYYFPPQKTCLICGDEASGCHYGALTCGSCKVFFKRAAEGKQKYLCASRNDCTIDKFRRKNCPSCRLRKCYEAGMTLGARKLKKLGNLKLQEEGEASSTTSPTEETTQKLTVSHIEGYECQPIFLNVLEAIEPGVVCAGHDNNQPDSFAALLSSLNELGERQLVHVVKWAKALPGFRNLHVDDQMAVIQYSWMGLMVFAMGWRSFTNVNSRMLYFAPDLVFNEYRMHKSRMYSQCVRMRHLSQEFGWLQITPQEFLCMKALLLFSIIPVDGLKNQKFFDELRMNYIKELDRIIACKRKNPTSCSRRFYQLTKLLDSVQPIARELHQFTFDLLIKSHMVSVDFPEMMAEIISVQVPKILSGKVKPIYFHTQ
Chain of Estrogen receptor (Homo sapiens) (P03372 whole entry, looked up): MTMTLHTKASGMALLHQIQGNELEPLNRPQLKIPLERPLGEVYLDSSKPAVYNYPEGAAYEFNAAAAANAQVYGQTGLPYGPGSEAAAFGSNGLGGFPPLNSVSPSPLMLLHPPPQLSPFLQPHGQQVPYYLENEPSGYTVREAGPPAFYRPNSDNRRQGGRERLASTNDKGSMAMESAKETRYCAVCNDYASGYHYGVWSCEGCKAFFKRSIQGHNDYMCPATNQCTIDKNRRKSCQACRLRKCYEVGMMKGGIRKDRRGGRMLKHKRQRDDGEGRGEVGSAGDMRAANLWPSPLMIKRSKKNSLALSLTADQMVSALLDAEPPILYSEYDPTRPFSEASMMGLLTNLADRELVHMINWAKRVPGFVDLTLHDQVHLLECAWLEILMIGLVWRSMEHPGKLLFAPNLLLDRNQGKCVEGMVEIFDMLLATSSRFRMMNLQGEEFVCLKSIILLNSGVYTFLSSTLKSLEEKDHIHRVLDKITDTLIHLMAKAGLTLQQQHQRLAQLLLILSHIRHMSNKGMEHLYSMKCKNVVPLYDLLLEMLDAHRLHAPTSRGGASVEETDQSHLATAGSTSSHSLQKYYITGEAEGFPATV

CCNc1cccc(C)c1
inactive: [1] | [2] | [3] | [4] | [5] | [6] | [7] | [8] | [9] | [10] | [11] | [12] | [13] | [14]

COc1ccc(C)cc1N
inactive: [1] | [2] | [3] | [15] | [4] | [5] | [6] | [7] | [8] | [9] | [11] | [12] | [16] | [13] | [14]

CCCCCCCCCCO
inactive: [1] | [2] | [3] | [4] | [5] | [6] | [7] | [8] | [9] | [10] | [17] | [11] | [12] | [13] | [14]

CN1C(=O)CC[C@H]1c1cccnc1
inactive: [1] | [2] | [3] | [18] | [5] | [6] | [7] | [8] | [9] | [17] | [19] | [11] | [12] | [13] | [14]

CC(C)CC(C)O (stereo not given)
inactive: [1] | [2] | [3] | [4] | [5] | [6] | [7] | [8] | [9] | [10] | [17] | [11] | [12] | [13] | [14]

CC(C)CC(=O)CC(C)CC(C)C (stereo not given)
inactive: [1] | [2] | [3] | [15] | [5] | [6] | [7] | [8] | [9] | [10] | [17] | [11] | [12] | [16] | [13] | [14]

CC(=O)Oc1ccc(C)cc1
inactive: [1] | [2] | [3] | [15] | [4] | [18] | [5] | [6] | [7] | [8] | [9] | [10] | [17] | [11] | [12] | [16] | [13] | [20]

Nc1ccc(Cl)c(N)c1
inactive: [1] | [2] | [3] | [4] | [5] | [6] | [7] | [8] | [9] | [10] | [17] | [11] | [12] | [13] | [14]

CCCCC(C=O)CC (stereo not given)
inactive: [1] | [2] | [3] | [4] | [5] | [6] | [7] | [8] | [9] | [10] | [17] | [19] | [11] | [12] | [13] | [20] | [14]

Reference: PubChem BioAssay (Tox21)
